VDR inh: Inhibitors of the vitamin D receptor (VDR): qHTS; VDR-SRC2-3 peptide fluorescence polarization, 2 h; Potency, µM, for the others: max response, negative = inhibition, actives largely listed as inhibitors; 400,000 tested, 0.93% active; AID 504847, 2011
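FP read-out; VDR + SRC2-3 coactivator peptide; 23 nl compound by pintool; 2 h RT incubation; reagents held at 4 deg C, protected from light.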
DT40 TDP1 no CPT: qHTS for Inhibitors of human tyrosyl-DNA phosphodiesterase 1 (TDP1): qHTS in cells in absence of CPT. Potency, µM (top dose mostly 46.2 µM), without a hit: top-dose activity change, negative = growth inhibition, most hits filed as inhibitors. 420,000 tested, 15% active. DT40 Tdp1-/- hTDP1 cells, no CPT, ATP luminescence, 48 h; note: nearly all actives have a fitted effect of over 55% in size
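Growth kinetics read by CellTiter-Glo luminescence after ≥48 hr at 37 °C. Cells: DT40 Tdp1-/- stably carrying human TDP1, 400 per well, compound exposure in the absence of CPT (DMSO vehicle).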
TDP1 inh: qHTS Assay for Inhibitors of Tyrosyl-DNA Phosphodiesterase (TDP1); recombinant TDP1, AlphaScreen DNA substrate cleavage; Potency, µM (doses to about 130 µM), without a hit: at the highest dose activity change, negative = inhibition, usual class: inhibitors; 350,000 tested, 0.28% active; note: nearly all actives have a fitted effect of over 40% in size
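Signal: AlphaScreen proximity between streptavidin donor and anti-FITC acceptor beads on intact substrate. Reaction: Tdp1 1 nM, substrate 15 nM final, 5 min RT after 15 min compound preincubation.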
KAT2A inh: qHTS Assay for Inhibitors of GCN5L2; Histone acetyltransferase KAT2A (Homo sapiens), Q92830; GCN5L2 HAT assay, ThioGlo1 CoA-SH fluorescence; Potency, µM (series often up to 58.9 µM), for inactives: at the highest dose activity change, negative = inhibition, most hits filed as inhibitors; 390,000 tested, 0.21% active
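Free CoA generated was detected with ThioGlo1 (50uM) fluorescence at Ex340nm/Em540nm, read immediately and after 20 min at room temperature. Enzyme, 20 nM in HEPES pH 7.5 buffer, saw compounds 15 min before adding 75uM H3(1-25) peptide and 70uM acetyl-CoA.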
PLK1 PBD block: qHTS for Inhibitors of PLK1-PDB (polo-like kinase 1 - polo-box domain): Primary Screen. 360,000 tested, 2.8% active. Potency, µM, inactives show max response, negative = inhibition, actives largely listed as inhibitors. Plk1 PBD binding of FITC phosphopeptide, fluorescence polarization. Serine/threonine-protein kinase PLK1 (Homo sapiens), P53350; note: series mostly up to about 57 µM; nearly all actives have a fitted effect of over 65% in size
Target sequence (P53350 whole entry, looked up, the tested form may be a part): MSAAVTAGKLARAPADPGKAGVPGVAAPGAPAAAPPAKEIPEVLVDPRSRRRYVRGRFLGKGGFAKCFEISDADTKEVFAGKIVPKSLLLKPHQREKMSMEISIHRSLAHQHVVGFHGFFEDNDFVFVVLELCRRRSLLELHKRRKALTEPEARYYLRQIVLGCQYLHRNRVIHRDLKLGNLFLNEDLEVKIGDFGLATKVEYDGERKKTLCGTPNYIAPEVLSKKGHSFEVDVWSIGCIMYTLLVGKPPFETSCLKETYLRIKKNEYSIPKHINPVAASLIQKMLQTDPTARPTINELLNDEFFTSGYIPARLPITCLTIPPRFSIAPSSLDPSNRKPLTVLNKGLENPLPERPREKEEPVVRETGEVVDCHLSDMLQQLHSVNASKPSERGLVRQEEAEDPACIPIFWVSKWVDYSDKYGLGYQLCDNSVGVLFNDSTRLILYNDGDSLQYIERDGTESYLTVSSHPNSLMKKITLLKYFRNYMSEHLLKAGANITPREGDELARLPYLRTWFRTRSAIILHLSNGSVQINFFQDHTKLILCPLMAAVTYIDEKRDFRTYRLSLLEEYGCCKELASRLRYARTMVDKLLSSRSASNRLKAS
DT40 TDP1 CPT: qHTS for Inhibitors of human tyrosyl-DNA phosphodiesterase 1 (TDP1): qHTS in cells in presence of CPT; 420,000 tested, 12% active; chicken DT40 Tdp1-/-;hTDP1 cells + 20 nM CPT, ATP luminescence, 48 h; Potency, µM (highest dose often 46.2 µM), without a hit: at the top dose activity change, negative = growth inhibition, most hits filed as inhibitors; note: nearly all actives have a fitted effect of over 55% in size
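Cell growth measured by CellTiter-Glo luminescence after a minimum 48 h, 37 C compound exposure with 20 nM CPT in Tdp1-knockout DT40 cells stably expressing hTDP1, seeded 400/well; qHTS titration format.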
An asterisk follows results filed as active; ? = inconclusive; . = no result shown; [ ] = remark or other dose. A selection: hits, their analogues and other compounds. The true share with any hit is near 18%. Calls come from the whole dose curve; as a rule, active = well fitted curve in the direction sought with a large enough effect; inconclusive = small, poorly fitted or top-dose-only effect, or another doubt; inactive = no such curve, though single readings can be large; an effect the other way counts as inactive or inconclusive. % is set by controls: 0 for no effect and ±100 for the full control effect; potency is the fitted concentration of half-maximal effect.

SMILES	VDR inh	DT40 TDP1 no CPT	TDP1 inh	KAT2A inh	PLK1 PBD block	DT40 TDP1 CPT
Oc1cccc(-c2sc3ccccc3c2-c2ccc(OCCN3CCCCC3)cc2)c1	.	12µM*	.	.	0%	18µM*
Cc1ccc(C(=O)N2CCCC(CCC(=O)N3CCN(c4ccccn4)CC3)C2)cc1 (centres undefined)	-17%	?	10%	-3%	-9%	?
COc1ccc(NC(=O)N(C)[C@H]2C[C@H]3c4[nH]c5ccc(-c6ccc(OC)cc6)cc5c4CCN3C[C@H]2[C@H](C)O)cc1	.	?	.	.	-14%	?
CCCC(=O)NCc1cc(-c2nn(C)c(=O)c3ccccc23)ccc1C	4%	-12%	5%	-4%	0%	-28%
CSc1ccc(CCNC(=O)c2ccc3c(c2)nc2n3CCC(C)C2)cc1 (centres undefined)	11%	13µM*	11%	-1%	.	21µM*
Cc1ccc2nc(NCCCO)nc(-c3ccccc3)c2c1	3%	12µM*	2%	-9%[0.501 µM]	-19%	13µM*
C/C(=N\NC(=O)c1nnn(-c2nonc2N)c1CSc1ccc(C)cc1)c1cccs1	.	?	.	.	-11%	-18%
O=C(Cn1nc(Cc2ccncc2)c2ccccc2c1=O)Nc1cccc(C(F)(F)F)c1	-9%	23µM*	9%	-5%	.	?
CCN(CC)CCOC(=O)c1ccc(NC(=O)CCn2c(=O)oc3ccccc32)cc1	-15%	-19%	-1%	-7%	.	0%
CC(/C=C/c1ccco1)=N/NC(=O)OC(C)(C)C	?	15µM*	5%	-8%	1%	?
CC(=O)Nc1ccc2c(c1)nc1n2CCOC1	5%	0%	-5%	1%	-2%	11%
O=C(N/N=C/c1ccccc1F)c1cccc2ccccc12	1%	?	.	-2%	4%	?
COc1ccc(N2CCN(C(c3cccs3)C(C)NC(=O)C(=O)N3CCCCC3)CC2)cc1 (centres undefined)	-4%	-4%	5%	1%	-16%	-14%
Cc1ccc(C(=O)N/N=C(\CC(C)C)c2ccccc2)cc1	-5%	21µM*	?	-1%	-7%	?
Cc1cc(C(=O)NC2CCCc3c2cnn3-c2ccc(C(C)(C)C)cc2)n[nH]1 (centres undefined)	1%	12µM*	2%	-1%	-7%	21µM*
O=C(O)c1ccccc1C(=O)NC1CCN(c2nccc(C(F)(F)F)n2)CC1	0%	0%	.	6%	1%	6%
CCOC(=O)Cc1csc(N/C(=N/S(=O)(=O)c2ccc(Cl)cc2)c2ccccc2)n1	?	29µM*	-2%	-3%	21µM*	?
Cc1cc(/C=N/n2c(COc3ccccc3C)nc3ccccc3c2=O)c(O)c([N+](=O)[O-])c1	6%	13µM*	-3%	?	?	18µM*
Cc1nc(N2CCOCC2)c2c(C)c(C(=O)Nc3ccccc3Cl)sc2n1	-12%	?	5%	2%	2%	-13%
COc1cc(/C=N/NC(=O)CCN2CCN(c3ccccc3)CC2)cc(OC)c1OC	9%	?	3%	-1%	-3%	-4%
Cc1ccc(S(=O)(=O)N/N=C2/CC(c3ccccc3)Oc3ccccc32)cc1[N+](=O)[O-] (centres undefined)	1%	-12%	4%	-15%	12µM*	-7%
COc1ccc2ncccc2c1Cc1c(OC)ccc2ncccc12	13%	13µM*	.	.	-2%	15µM*
COc1ccc(OC)c(-c2cc(C(=O)Nc3c(C)nn(Cc4ccc(C)cc4)c3C)no2)c1	5%	18µM*	5%	0%	.	21µM*
COc1ccc(S(=O)(=O)CCC(=O)NC2CCCCC2)cc1	-9%	-29%	5%	1%	30µM*	0%
CC(C)C[C@H](NC(=O)[C@@H]1CCCN1C(=O)[C@H](Cc1ccccc1)NC(=O)[C@H](C)NC(=O)[C@H](CCC(=O)O)NC(=O)[C@H](C)NC(=O)[C@H](CO)NC(=O)[C@H](CCC(=O)O)NC(=O)[C@H](CC(=O)O)NC(=O)[C@H](CCC(=O)O)NC(=O)[C@H](C)NC(=O)CNC(=O)[C@H](CC(N)=O)NC(=O)[C@@H]1CCCN1C(=O)[C@H](Cc1ccc(O)cc1)NC(=O)[C@@H](NC(=O)[C@H](CCCCN)NC(=O)[C@@H](NC(=O)[C@@H]1CCCN1C(=O)[C@@H](N)CCCNC(=N)N)C(C)C)C(C)C)C(=O)N[C@@H](CCC(=O)O)C(=O)N[C@@H](Cc1ccccc1)C(=O)O	-4%	.	7%	0%	.	.
SMILES	VDR inh	DT40 TDP1 no CPT	TDP1 inh	KAT2A inh	PLK1 PBD block	DT40 TDP1 CPT
CCCCOc1ccc(C(C)NC(=O)CN2C(=O)CSc3ccc(S(=O)(=O)N4CCOCC4)cc32)cc1 (centres undefined)	2%	23µM*	8%	1%	.	?
C[C@@]12C(=O)N(c3cccc(F)c3)C(=O)N1[C@H](c1ccc(F)cc1)[C@@H]1C(=O)N(C3CCCCC3)C(=O)[C@@H]12	-14%	?	.	-8%	-8%	21µM*
COC(=O)CSc1nnc2n(C3CCCCC3)c(=O)c3c4c(sc3n12)CCCC4	-14%	?	4%	-5%	-9%	29µM*
COc1ccc(CCC(=O)N2CCN(C(=O)c3ccccc3)CC2)cc1	-5%	10%	.	-7%	5%	-2%
CCOc1ccc(CNS(=O)(=O)c2cc(-c3cc(C)no3)ccc2OC)cc1OC	2%	7%	-2%	-15%	-13%	-2%
Cc1ccc(C(=O)OCC(=O)NCc2ccc(Cl)cc2)s1	.	?	.	.	-14%	-40%
CC(=O)Nc1ccc(NC(=O)C2CCN(S(=O)(=O)c3ccc4c(c3)CCCC(=O)N4)CC2)cc1	3%	.	5%	29%	.	.
COc1ccc(C(=O)NCC(=O)NCC2COc3ccccc3O2)cc1 (centres undefined)	9%	-12%	2%	-1%	-8%	0%
O=C1c2ccccc2C(c2nnnn2Cc2ccccc2)N1Cc1cccnc1 (centres undefined)	.	-24%	.	.	-8%	3%
CCOC(=O)Nc1ccc(C(=O)/C=C/c2ccccc2)cc1	?	2.6µM*	1%	-14%	-11%	5.2µM*
Cc1ccc(-n2c(=O)[nH]c3c(C(N)=O)nc(CC(C)C)nc32)cc1	-7%	-14%	5%	-2%	-9%	-23%
CC(=O)Nc1ccc(C=NN=C2c3ccccc3-c3ccccc32)cc1	-1%	?	.	.	7%	26µM*

Source: PubChem (National Center for Advancing Translational Sciences (NCATS))
